In PubChem BioAssay (NCATS):
Records with an inconclusive call do not appear. Values without a mark were called inactive. Active and inactive are the calls of the source. Calls follow the shape of the full dose curve.

Target: Cytochrome P450 1A2 (Homo sapiens) (UniProt P05177)
Assay: p450-cyp1a2 (AID 410);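 as to activity change, negative = inhibition: -100% = full effect of reference inhibitor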
Details: recombinant CYP1A2, luciferin-ME demethylation, luminescence; series mostly up to 11.4 µM; activity change, negative = inhibition: at the top concentration
Procedure: The P450 gene superfamily is involved in metabolism and the clearance of xenobiotics. This assay used human CYP1A2 to measure the demethylation of luciferin 6' methyl ether (Luciferin-ME; Promega-Glo) to luciferin. The luciferin is then measured by luminescence after the addition of a luciferase detection regeant. Luciferin-ME concentration in the assay was equal to its Km for CYP1A2.
NCGC Assay Protocol Summary:
Two uL of enzyme and substrate mix (final concentrations: 20nM CYP1A2, 100uM Luciferin-ME, 100mM KPO4) were dispensed into a white, solid bottom 1536-well microtiter plate. 23nL of compound was transferred by a pin tool. The plate was incubated at room temperature for 10 min. Two uL of an NADPH regeneration solution (Promega supplied reagent) was dispensed and the reaction was allowed to continue for 60 min at room temperature. Then the reaction was stopped by reconstituted detection reagent. After another 20 min of incubation the plate was read on the ViewLux (Perkin Elmer) at 60 sec exposure and 2x2 binning. This protocol was carried out with Promega-Glo reagents and further information can be found at http://www.promega.com/tbs/tb325/tb325.pdf. Data were normalized to the to AC100 inhibition (57 uM furafylline).
Potency is read from the fitted curve at half-maximal effect.

Sequence of Cytochrome P450 1A2 (Homo sapiens) (P05177 whole entry, looked up): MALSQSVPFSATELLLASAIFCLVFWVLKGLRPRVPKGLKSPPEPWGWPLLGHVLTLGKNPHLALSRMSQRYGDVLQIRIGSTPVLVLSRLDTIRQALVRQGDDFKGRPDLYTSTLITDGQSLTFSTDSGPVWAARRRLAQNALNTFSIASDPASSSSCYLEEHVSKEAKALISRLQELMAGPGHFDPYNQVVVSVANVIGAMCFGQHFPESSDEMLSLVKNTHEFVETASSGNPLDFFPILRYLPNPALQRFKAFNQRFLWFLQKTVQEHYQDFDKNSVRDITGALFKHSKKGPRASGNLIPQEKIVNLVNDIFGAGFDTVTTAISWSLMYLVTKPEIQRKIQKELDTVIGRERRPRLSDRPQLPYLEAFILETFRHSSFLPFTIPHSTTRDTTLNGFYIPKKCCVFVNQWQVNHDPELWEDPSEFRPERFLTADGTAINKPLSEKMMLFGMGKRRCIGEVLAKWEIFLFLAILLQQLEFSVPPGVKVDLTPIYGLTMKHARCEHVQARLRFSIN

Row | Structure (SMILES) | activity change, negative = inhibition | Potency
1 | C[C@@H]1O[C@H](OC2[C@@H](O)[C@H](O)C(O)[C@H](O)[C@H]2O)[C@@H](N)C[C@@H]1N=C(N)C(=O)O (stereo not given in full) | 1.2% [at 2.29 µM] | –
2 | CC(=O)O[C@H]1CC[C@@]2(C)[C@@H](CC[C@H]3[C@H]2CC(=O)[C@]2(C)[C@@H]3C[C@@H](N3CC3)[C@H]2C(C)=O)C1 | – | 0.0398 µM (active)
3 | c1cncc(CNCCN2CCNCC2)c1 | 6.1% | –
4 | N[C@@H](CSC1c2ccccc2-c2ccccc21)C(=O)O | – | 2.51 µM (active)
5 | NCCc1c[nH]c2ccc(OC(=O)C(=O)O)cc12 | – | 2.51 µM (active)
6 | CC(=O)[C@@H]1CC[C@H]2[C@H]3CC[C@H]4C[C@@H](O)CC[C@]4(C)[C@@H]3CC[C@]12C | – | 10 µM (active)
7 | N[C@@H](Cc1ccccc1)P(=O)(O)O | -13.6% | –
8 | C[C@@]12CC[C@H](O)C[C@@H]1CC[C@@H]1[C@@H]2CC[C@@]2(C)[C@@H](C3=CC(=O)OC3)[C@H](O)C[C@]12O | -18.3% | –
9 | COC(=O)c1c(C)ccc2c(O)c3c(cc12)C(=O)c1c2c(cc(O)c1C3=O)[C@@]1(C)O[C@@](C)(O2)[C@@H](O)[C@H](N(C)C)[C@H]1O | – | 5.01 µM (active)
10 | C[N+]1(C)CCc2cc3c(cc2[C@@H]1[C@@H]1OC(=O)c2c1ccc1c2OCO1)OCO3 | -11.3% [at 57 µM] | –
11 | C[C@H]1CC[C@@]2(NC1)O[C@@H]1C[C@@H]3[C@@H]4CC=C5C[C@@H](O)CC[C@]5(C)[C@@H]4CC[C@]3(C)[C@H]1[C@@H]2C | -1% | –
12 | c1ccc(C[N+]23CN4CN(CN(C4)C2)C3)cc1 | -10.1% [at 2.29 µM] | –
13 | COC(=O)[C@H](N)CCCN=C(N)N[N+](=O)[O-] | -6.8% [at 57 µM] | –
14 | Oc1ccc(CCNCc2cc3c(cc2Br)OCO3)cc1 | – | 1 µM (active)
15 | NC(N)=NCCN=C(N)N | -17.5% | –
16 | CC1(C)N=C(N)N=C(N)N1c1cccc(C(=O)Nc2ccc(S(=O)(=O)F)cc2)c1 | -15.8% | –
17 | Cc1ccc(NC(=[OH+])c2cc3ccccc3cc2O)c(C)c1.Cc1ccc(NC(=[OH+])c2cc3ccccc3cc2O)c(C)c1.[Ni] | – | 0.251 µM (active)
18 | O=C(O)[C@H]1[O][Sb][O][C@@H](C(=O)O)C1O (stereo not given in full) | -15% [at 2.29 µM] | –
19 | CC[C@H]1CN2CCc3cc(OC)c(OC)cc3[C@H]2C[C@@H]1C[C@H]1NCCc2c1[nH]c1ccc(O)cc21 | -7.4% | –
20 | C[Se]C[C@@H](N)C(=O)O | 0.1% [at 57 µM] | –

Row | Structure (SMILES) | activity change, negative = inhibition | Potency
21 | C[As+](C)(c1ccc(Br)c([N+](=O)[O-])c1)c1ccc(Br)c([N+](=O)[O-])c1.O=[N+]([O-])O | -12.7% | –
22 | CC(C)N[C@@H](C)Cc1ccc(I)cc1 | – | 10 µM (active)
23 | C[C@@]12CC[C@H]3[C@@H](CCC4=C(O)C(=O)CC[C@]43C)[C@H]1CCC2=O | -8.4% [at 57 µM] | –
24 | COc1ccccc1CN1CCCC2(CCN(C(=O)Oc3ccccc3)CC2)C1 | -16.8% [at 57 µM] | –
25 | O=C(O)[C@@H](O)[C@@H](O)[C@@H]1[O][Sb][O][C@@H]1CO | -5.1% [at 2.29 µM] | –
26 | CS(=N)(=O)CC[C@H](N)P(=O)(O)O (stereo not given in full) | -13.9% | –
27 | CN[C@H]1[C@H](C)O[C@@H](O[C@@H]2C/C=C(/C)C/C(C)=C\C=C/CC[C@@H](C)CNC(=O)/C=C\C=C/[C@H]2C)C[C@@H]1O | -10.5% | –
28 | CN1C[C@@H](CS(=O)(=O)N(C)C)C[C@H]2c3cccc4c3c(cn4C)C[C@@H]21 | – | 25.1 µM (active)
29 | COc1ccc(C(=O)O[C@H]2CC[C@@]3(C)[C@H]4CC[C@H]5[C@]3(C[C@]3(O)[C@H]6CN7C[C@H](C)CC[C@H]7[C@](C)(O)[C@]6(O)[C@H](O)C[C@]53O)O[C@]24O)cc1OC | -20.9% [at 2.29 µM] | –
30 | CO[C@H]1[C@H](O)[C@H](O[C@@H]2[C@H](Oc3cccc4c(O)c5c(=O)oc6ccc(C)c7c(=O)oc(c34)c5c67)O[C@@H](C)[C@H](O)[C@H]2O)O[C@@H](C)[C@@H]1O | -16.6% | –
31 | COc1cc2c(cc1OC)[C@@]13CCN4C=C5CCO[C@H]6CC(=O)N2[C@@H]1[C@@H]6[C@H]5C[C@H]43 | – | 5.01 µM (active)
32 | N[C@@H](Cc1cc(Br)c(O)c(Br)c1)C(=O)O | -2.8% | –
33 | CC(C)c1nccn1Cc1ccc(Cl)cc1Cl | -14.7% | –
34 | CCn1cnc2c(Nc3cccc(Cl)c3)nc(N[C@@H]3CCCC[C@H]3N)nc21 | – | 15.8 µM (active)
35 | C[C@]12CC[C@H](O)C[C@@H]1CC[C@H]1[C@H]2CC[C@]2(C)[C@H](C(=O)CO)CC[C@@H]12 | – | 25.1 µM (active)
36 | c1cc(C2N3CCCN2CC3)ccn1 (stereo not given) | – | 1.26 µM (active)
37 | CO[C@@H]([CH2][Hg])CN1C(=O)c2ccccc2S1(=O)=O.Cn1c(=O)c2nc[nH]c2n(C)c1=O | -22% [at 2.29 µM] | –
38 | Oc1ccc2c3c1O[C@@H]1c4[nH]c5c(c4C[C@@]4(O)[C@@H](C2)N(CC2CC2)CC[C@]314)C[C@]1(O)[C@@H]2Cc3ccc(O)c4c3[C@@]1(CCN2CC1CC1)[C@H]5O4 | -5.2% [at 57 µM] | –
39 | N[C@@H](CP(=O)(O)O)C(=O)O | -12.6% | –
40 | Cc1ncc([N+](=O)[O-])n1CCN=[N+]=[N-] | -9.7% | –
